Compound activity (PubChem BioAssay)
Rows were chosen to be rich in hits. Some 6.7% of all compounds tested hit in one or more screens of this group.
Pf Dd2 growth: P. falciparum Dd2 growth inhibitors, primary screen, SYBR Green fluorescence, single dose replicates. 72 h; active compounds read low. activity change, % at 10 µM. hit rate 2.3% among 94,000; in the data active = activity change below about -80%; inconclusive = no clear call, values can overlap the other calls
T cruzi growth-1: T. cruzi intracellular proliferation inhibitors, primary screen, cell-based, beta-gal Tulahuen parasites, NIH3T3 host, luminescence; T. cruzi beta-gal in NIH3T3, GalScreen luminescence, 90 h; inhibition, % at 8.34 µM; hit rate 5.9% among 77,000; AID 624255, 2012;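 active = mean inhibition above about 93%, with at least 55% of replicates each passing it, limit read from the data, passing the limit was not always enough; inconclusive = only one of those two conditions holds; inactive = neither condition holds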
C diff HTS: C. difficile growth inhibitors, primary screen, HTS; AID 1259249, 2017; growth activity, negative = inhibition, % at 16 µg/mL (by protocol); Clostridium difficile clinical isolate growth, OD600, 24 h; active compounds read low; hit rate 0.25% among 86,000;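 active = mean growth activity at or below -80% and every replicate also at or below -80%; inconclusive = mean at or below -80% but some replicate above -80%; inactive = mean growth activity above -80%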
T cruzi growth-2: T. cruzi intracellular proliferation inhibitors, confirmation, cell-based, NIH3T3 host, beta-gal parasite, luminescence, cherry-pick; shares compounds with T cruzi growth-1; T. cruzi beta-gal in NIH3T3, GalScreen luminescence, 90 h; inhibition, % at 8.35 µM; hit rate 72% among 5,600; AID 651739, 2012;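 active = mean replicate inhibition above about 95% and at least 55% of replicates individually reaching it, limit read from the data; inconclusive = only one of the two criteria is met; inactive = neither criterion is met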
T cruzi growth-3: inhibitors of intracellular T. cruzi replication, confirmation, NIH3T3 host cells, beta-gal parasites, cherry-pick, set 2. shares compounds with T cruzi growth-1. T. cruzi beta-gal in NIH3T3, GalScreen luminescence, 90 h. inhibition, % at 2.09 µM. hit rate 21% among 5,600;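 active = mean inhibition above about 95%, with at least 55% of replicates also reaching it, limit read from the data; inconclusive = meets just one of the two conditions; inactive = meets neither condition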
3T3 cytotox: cytotoxicity in mouse NIH/3T3 fibroblasts, confirmation, cytotoxicity control for T. cruzi proliferation inhibitor project, cell-based, cherry-pick, single point. shares compounds with T cruzi growth-1. NIH/3T3 viability, CellTiter-Glo ATP luminescence, 90 h. cytotoxicity (signal decrease), % at 8.35 µM. hit rate 14% among 5,600. AID 651742, 2012;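 active = mean signal decrease across replicates above about 35% based on untreated-well scatter, with enough replicates individually passing, limit read from the data; inconclusive = no rule stated though some were filed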
NIH3T3 tox 2: NIH/3T3 fibroblast cytotoxicity, confirmation, cytotoxicity control, cell-based, cherry-pick, single point, set 2; NIH/3T3 viability, CellTiter-Glo ATP luminescence, 90 h; hit rate 56% among 5,600; inhibition, % at 24.9 µM; shares compounds with T cruzi growth-1;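 active = mean loss of cell viability signal at or above a set limit, and enough replicates individually reaching it; inconclusive = meets only the mean limit or only the replicate share; inactive = meets neither condition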
Hits are given with their value; n = inactive; u = inconclusive; x = no result given; ! = a repeat was not active.

SMILES	Pf Dd2 growth	T cruzi growth-1	C diff HTS	T cruzi growth-2	T cruzi growth-3	3T3 cytotox	NIH3T3 tox 2
CO[C@@H]1CN(C)C(=O)c2ccc(NC(=O)Nc3cccc(F)c3)cc2OC[C@H](C)N(C(C)=O)C[C@@H]1C	n	n	x	x	x	x	x
O=C(c1ccccc1F)N1CC(=O)N2[C@H](C1)[C@@H](c1ccc(-c3ccccc3)cc1)[C@@H]2CO	n	x	n	x	x	x	x
C[C@@H]1CN([C@@H](C)CO)S(=O)(=O)c2ccc(C#CCN(C)C)cc2O[C@H]1CN(C)Cc1ccccc1F	n	116	n	u	n	51	105
CN1c2ccc(-c3ccc(F)cc3)cc2[C@@H]2[C@@H](CCN2C(=O)Cc2cccnc2)[C@H]1CO	n	115.4	n	116.9	102.9	n	n
COc1cccc(C#Cc2ccc3c(c2)O[C@@H](CN(C)C(C)=O)[C@@H](C)CN([C@@H](C)CO)S3(=O)=O)c1	n	n	n	x	x	x	x
COC(=O)C[C@@H]1CC[C@@H]2[C@@H](COc3ccc(NC(=O)c4cscn4)cc3C(=O)N2C)O1	n	n	n	x	x	x	x
C[C@H](CO)N1C[C@H](C)[C@H](CN(C)C(=O)c2cc(Cl)cc(Cl)c2)OCc2ccccc2-c2ccccc2C1=O	n	x	n	x	x	x	x
CCC(=O)N1[C@H](CO)[C@@H](c2ccc(-c3ccc(C#N)cc3)cc2)C12CN(C(C)=O)C2	n	x	n	x	x	x	x
O=C(NC1CCCC1)N1CC(=O)N2[C@H](C1)[C@@H](c1ccc(/C=C/c3ccccc3)cc1)[C@@H]2CO	n	x	n	x	x	x	x
COc1ccc(CN(C)C[C@H]2OCCCC[C@H](C)Oc3ccc(NS(=O)(=O)c4ccc(OC)cc4)cc3C(=O)N([C@H](C)CO)C[C@@H]2C)cc1	n	n	n	x	x	x	x
C/C=C/c1cnc2c(c1)C(=O)N([C@H](C)CO)C[C@H](C)[C@@H](CN(C)Cc1cccc(C(=O)O)c1)O2	n	x	n	x	x	x	x
CCC(=O)N1CC[C@@H]2[C@H]1c1cc(-c3ccccc3)ccc1N(C)[C@H]2CO	n	n	n	x	x	x	x
CCCC(=O)N1CC2(CCN(Cc3nccs3)CC2)c2c([nH]c3cc(OC)ccc23)[C@H]1CO	n	x	n	x	x	x	x
O=C(c1ccncc1)N1CC(=O)N2[C@H](C1)[C@@H](c1ccc(-c3ccccc3F)cc1)[C@@H]2CO	n	x	n	x	x	x	x
Cc1ccc(S(=O)(=O)N(C)C[C@H]2OCCCC[C@@H](C)Oc3ccc(NC(=O)Nc4cccc5ccccc45)cc3C(=O)N([C@@H](C)CO)C[C@@H]2C)cc1	n	x	n	x	x	x	x
C[C@@H]1CCCCO[C@@H](CN(C)C(=O)CCCN(C)C)[C@@H](C)CN([C@H](C)CO)C(=O)c2cc(N(C)C)ccc2O1	n	108!	n	n	n	n	n
C[C@H]1CN([C@@H](C)CO)S(=O)(=O)c2ccc(C3=CCCC3)cc2O[C@H]1CN(C)Cc1cccnc1	n	n	n	x	x	x	x
COc1ccc(C#Cc2ccc([C@@H]3[C@H](CO)N4CCCCN(S(=O)(=O)c5ccccc5)C[C@@H]34)cc2)cc1	n	n	n	x	x	x	x
C[C@@H]1CN([C@@H](C)CO)S(=O)(=O)c2ccc(C#C[C@@H](C)O)cc2O[C@@H]1CN(C)Cc1ccccn1	n	n	n	x	x	x	x
C[C@@H]1CN([C@@H](C)CO)C(=O)c2cccc(NC(=O)C3CCOCC3)c2O[C@H]1CN(C)CC1CCCCC1	n	n	n	x	x	x	x
C[C@@H]1CCCCO[C@@H](CN(C)C(=O)Nc2ccc3c(c2)OCO3)[C@H](C)CN([C@H](C)CO)C(=O)c2cc(NC(=O)CCC(F)(F)F)ccc2O1	n	n	n	x	x	x	x
O=S(=O)(Cc1ccccc1)N1CCCCN2[C@@H](CO)[C@@H](c3ccc(-c4ccccc4)cc3)[C@@H]2C1	n	99.1	n	102.5	n	n	106.7
COc1ccc(C#Cc2ccc3c(c2)O[C@H](CN(C)C)[C@@H](C)CN([C@H](C)CO)S3(=O)=O)cc1	n	n	n	x	x	x	x
C[C@@H]1CN([C@H](C)CO)C(=O)c2cccc(NC(=O)NC3CCCCC3)c2O[C@H]1CN(C)Cc1ccc(C(=O)O)cc1	n	n	n	x	x	x	x
C[C@@H]1CN([C@H](C)CO)S(=O)(=O)c2ccc(C3=CCCC3)cc2O[C@H]1CN(C)C(=O)C1CCC1	n	110.7	n	n	n	n	24.3
SMILES	Pf Dd2 growth	T cruzi growth-1	C diff HTS	T cruzi growth-2	T cruzi growth-3	3T3 cytotox	NIH3T3 tox 2
C[C@H](CO)N1C[C@H](C)[C@H](CN(C)Cc2ccc(Cl)c(Cl)c2)OCCCC[C@H](C)Oc2ccc(NC(=O)c3ccccc3)cc2C1=O	n	x	n	x	x	x	x
C[C@H]1CCCCO[C@H](CN(C)C(=O)Nc2ccc3c(c2)OCO3)[C@@H](C)CN([C@@H](C)CO)C(=O)c2cc(NC(=O)Nc3cccc4ccccc34)ccc2O1	n	n	n	x	x	x	x
C[C@H]1CN([C@@H](C)CO)C(=O)c2cc(NC(=O)Nc3ccc4c(c3)OCO4)ccc2O[C@H]1CN(C)Cc1ccc(Oc2ccccc2)cc1	n	117	n	109	n	n	41
O=C(c1cccc(F)c1)N1CCCCN2[C@H](C1)[C@H](c1ccc(-c3ccccc3)cc1)[C@@H]2CO	n	n	n	x	x	x	x
C[C@@H]1CCCCO[C@H](CN(C)Cc2ccncc2)[C@H](C)CN([C@@H](C)CO)C(=O)c2cc(NS(C)(=O)=O)ccc2O1	n	104	n	n	n	n	n
COc1ccc(-c2ccc3c(c2)O[C@H](CN(C)C(=O)Nc2ccccc2F)[C@@H](C)CN([C@@H](C)CO)S3(=O)=O)cc1	n	97.8	n	108.1	n	n	58.3
C[C@H](CO)N1C[C@H](C)[C@H](CN(C)Cc2ccc(C(F)(F)F)cc2)OCCCC[C@H](C)Oc2ccc(N(C)C)cc2C1=O	n	n	n	x	x	x	x
COc1cccc(S(=O)(=O)Nc2ccc3c(c2)OC[C@@H](C)N(Cc2ccccc2F)C[C@@H](C)[C@H](OC)CN(C)C3=O)c1	n	96	x	105	n	n	n
C[C@@H]1CCCCO[C@@H](CN(C)Cc2ccc3c(c2)OCO3)[C@@H](C)CN([C@@H](C)CO)C(=O)c2cc(NC(=O)Nc3ccc(C(F)(F)F)cc3)ccc2O1	n	u	n	98	114	u	57
C[C@@H]1CCCCO[C@H](CN(C)C(=O)Nc2ccc(C(F)(F)F)cc2)[C@H](C)CN([C@H](C)CO)C(=O)c2cc(NC(=O)Nc3ccccc3)ccc2O1	n	x	n	x	x	x	x
COc1ccc2c3c(n(C)c2c1)[C@H](CO)N(C(C)=O)CC31CN(C(=O)NC(C)C)C1	n	x	n	x	x	x	x
